PfHsp90 yeast 2 = growth inhibition of PfHsp90-expressing yeast, primary screen, antimalarial PfHsp90 inhibitor project, S. cerevisiae, BacTiter-Glo luminescence, single point, set 2 | BacTiter-Glo ATP, 48 h; yeast lacking PDR1 and PDR3 efflux regulators | inhibition, % at 9.4 µM | hit rate 0.32% among 310,000;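 active = every replicate shows inhibition above about 80%, whatever the replicate mean, limit read from the data; inconclusive = mean inhibition reaches the set limit but some replicate falls short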
SKKanGAS inh = S. pyogenes SKKanGAS growth inhibitors in kanamycin, primary screen, streptokinase expression inhibitor project, SKKanGAS strain, BacTiter-Glo luminescence; 6 h; AID 1662, 2009; hit rate 1.3% among 300,000; inhibition, % at 7.5 µM;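 active = mean replicate score, as percent of positive control median, at least 50; inconclusive = mean below 50 but one replicate at or above 50; inactive = mean and every replicate below 50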;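 also: strain carries kanamycin resistance gene driven by streptokinase promoter and grows in 40 µg/ml kanamycin; loss of luminescence reflects streptokinase promoter inhibition or plain growth inhibition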
tim23-1 inh = growth inhibitors of tim23-1 mutant yeast, primary screen, luminescence, uHTS; AID 463212, 2010; S. cerevisiae tim23-1 growth, BacTiter-Glo luminescence, 24 h; hit rate 1.3% among 330,000; inhibition, % at 20 µM;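 active = growth inhibition of the mutant yeast at or above 50%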;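 also: temperature-sensitive mutant grown at 25 °C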
TIM10 inh = growth inhibitors of isogenic TIM10 control yeast, primary screen, counter-screen for tim10-1 yeast inhibitor project, luminescence, uHTS; inhibition, % at 10 µM; S. cerevisiae TIM10 strain growth, BacTiter-Glo luminescence, 24 h; AID 463195, 2010; hit rate 1.4% among 330,000;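 active = inhibition of 40% or more at the single tested concentration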;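 also: wild-type TIM10 isogenic control strain grown at permissive 25 °C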
tim10-1 inh = growth inhibitors of tim10-1 mutant yeast, primary screen, luminescence, uHTS; S. cerevisiae tim10-1 ts strain growth, BacTiter-Glo, 24 h; inhibition, % at 20 µM; hit rate 2.2% among 330,000;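 active = inhibition of at least 40%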;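 also: mutant grown at 25 °C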
NALP3 yeast inh = NALP3 inflammasome inhibitors in reconstituted yeast, primary screen, luminescence, uHTS. Yeast reconstituted NLRP3/ASC/caspase-1, beta-gal luminescence, 24 h. inhibition, % at 10 µM. hit rate 0.39% among 330,000. AID 2825, 2010;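 active = inhibition of 50% or more; inactive = inhibition below 50%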
tim10-1 conf = growth inhibitors of tim10-1 mutant yeast, confirmation, single concentration, luminescence, S. cerevisiae | shares compounds with tim10-1 inh | S. cerevisiae tim10-1 ts strain growth, BacTiter-Glo, 24 h | inhibition, % at 20 µM | hit rate 56% among 7,400 | AID 463213, 2010;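 active = inhibition of yeast growth at or above a set limit in either of two repeat tests at 20 µM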;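 also: tim10-1 mutant grown at permissive 25 °C to find synthetic lethal compounds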
TIM10 conf = growth inhibitors of wild-type TIM10 yeast, confirmation, counter-screen for tim10-1 synthetic lethality project, single concentration, luminescence, S. cerevisiae | shares compounds with TIM10 inh | S. cerevisiae tim10 strain growth, BacTiter-Glo luminescence, 24 h | inhibition, % at 10 µM | hit rate 63% among 4,600 | AID 463215, 2010;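 active = inhibition of yeast growth at or above a set limit in either of two replicates at 10 µM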; also: this counterscreen used the strain with wild-type TIM10
Each line names hits and unclear results; the compound was inactive in the other large screens (follow-up assays come after a bar, where shown). Only some compounds are listed: those with a hit (about 4.6% of all), similar ones and a draw of the others.

N#Cc1cccc2c1-c1ccccc1/C2=N/NC(N)=S	TIM10 inh 47, tim10-1 inh 52 | tim10-1 conf 41 | TIM10 conf 56
O=C(NCCCCc1ccccc1)c1ccccc1Br	none (no result: PfHsp90 yeast 2, NALP3 yeast inh)
C=CCN(CC=C)S(=O)(=O)c1ccc(NC(=O)COc2ccccc2OC)cc1	TIM10 inh 42.4, tim10-1 inh 45.4 (no result: SKKanGAS inh) | tim10-1 conf 32.2 | TIM10 conf inactive
O=C1S/C(=C\c2ccc(Cl)cc2)C(=O)N1CCn1cnnn1	TIM10 inh 43.3, tim10-1 inh 42.9 (no result: SKKanGAS inh) | tim10-1 conf 34.7 | TIM10 conf inactive
CN(C(=O)COC(=O)c1ccc2c(c1)OCCO2)c1ccccc1	TIM10 inh 49.8, tim10-1 inh 44.1 | tim10-1 conf 47.5 | TIM10 conf 43.0
Cc1ccc(OCC(=O)O/N=C(\N)Cc2ccc(Cl)cc2)cc1	TIM10 inh 78.3, tim10-1 inh 58.9 | tim10-1 conf 44.1 | TIM10 conf inactive
COc1ccccc1CN1CCNC(=O)C1CC(=O)NCCc1cnccn1 (configuration not stated)	none
COc1ccc(/C=C/C(=O)c2cc(F)ccc2OC(=O)c2ccccc2)cc1OC	TIM10 inh 48, tim10-1 inh 52 | tim10-1 conf 48 | TIM10 conf inactive
CN(C)CCCN(C(=O)c1ccc(Cl)s1)c1nc2cc3c(cc2s1)OCO3	TIM10 inh 42, tim10-1 inh 48 | tim10-1 conf 46 | TIM10 conf inactive
CSc1ccccc1NC(=O)C1CCCN(S(C)(=O)=O)C1 (configuration not stated)	none
COc1ccc(CNC(=O)C(C)OC(=O)c2cccs2)cc1 (configuration not stated)	none
O=C(NC(=S)Nc1ccc2c(c1)OCCO2)c1ccccc1F	none
C=CCN1C(=O)c2ccc(C(=O)NCCc3ccc(OC)c(OC)c3)cc2C1=O	none
COc1ccc2c(c1OC)C(=O)N1N=C(c3ccc(Br)cc3)CC21 (configuration not stated)	TIM10 inh 40, tim10-1 inh 48 | tim10-1 conf 40 | TIM10 conf inactive
COC(=O)C1=C(COc2ccc(C=O)cc2OC)NC(=O)NC1c1cc(C)ccc1C (configuration not stated)	none
O=c1[nH]c(N/N=C/c2ccccc2)nc2ccccc12	TIM10 inh 41, tim10-1 inh 44 (no result: PfHsp90 yeast 2) | tim10-1 conf 38 | TIM10 conf inactive
CC(C)COc1cccc(C(=O)NC(=S)NCc2cccnc2)c1	TIM10 inh 43, tim10-1 inh 47 | tim10-1 conf inactive | TIM10 conf inactive
CC(=O)OCn1ncc(N2CCOCC2)c(Br)c1=O	none
CCOc1ccccc1NC(=O)C1C2CCC3C(CCC21)C3(Cl)Cl (configuration not stated)	TIM10 inh 47 | tim10-1 conf 31 | TIM10 conf 43
CN(C(=O)CSc1ncnc2sccc12)c1c(N)n(Cc2ccccc2)c(=O)[nH]c1=O	none
CNc1ccc(Br)cc1C(O)c1ccccc1 (configuration not stated)	none
Cc1ccc(CSCC(=O)N2CCN(Cc3ccc4c(c3)OCO4)CC2)cc1	TIM10 inh 41, tim10-1 inh 57 | tim10-1 conf 41 | TIM10 conf inactive
Cc1ccc(/C(N)=N/OC(=O)COc2ccccc2Cl)cc1	tim10-1 inh 61.4 (no result: PfHsp90 yeast 2) | tim10-1 conf 41.8 | TIM10 conf 43.4
CN(C)CCCN(C(=O)c1nc2ccccc2s1)c1nc2ccc(F)cc2s1	none

From PubChem
